# Reference: PubChem BioAssay AID588466 (NMMLSC, 2011)
# “And” between values parts separate entries of the source, which are not always exact repeats. Identical values can stand only once. In all, about 2,100 compounds went through this assay and about 30 (1%) were called active.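 The calls were made as follows: active = compounds whose mean binding response over two repeats is below 75% of the DMSO control; inactive = the rest.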 A selection follows.
# Biological target: Desmoglein-3 (Homo sapiens) (UniProt P32926)
# Sequence (P32926 whole entry, looked up): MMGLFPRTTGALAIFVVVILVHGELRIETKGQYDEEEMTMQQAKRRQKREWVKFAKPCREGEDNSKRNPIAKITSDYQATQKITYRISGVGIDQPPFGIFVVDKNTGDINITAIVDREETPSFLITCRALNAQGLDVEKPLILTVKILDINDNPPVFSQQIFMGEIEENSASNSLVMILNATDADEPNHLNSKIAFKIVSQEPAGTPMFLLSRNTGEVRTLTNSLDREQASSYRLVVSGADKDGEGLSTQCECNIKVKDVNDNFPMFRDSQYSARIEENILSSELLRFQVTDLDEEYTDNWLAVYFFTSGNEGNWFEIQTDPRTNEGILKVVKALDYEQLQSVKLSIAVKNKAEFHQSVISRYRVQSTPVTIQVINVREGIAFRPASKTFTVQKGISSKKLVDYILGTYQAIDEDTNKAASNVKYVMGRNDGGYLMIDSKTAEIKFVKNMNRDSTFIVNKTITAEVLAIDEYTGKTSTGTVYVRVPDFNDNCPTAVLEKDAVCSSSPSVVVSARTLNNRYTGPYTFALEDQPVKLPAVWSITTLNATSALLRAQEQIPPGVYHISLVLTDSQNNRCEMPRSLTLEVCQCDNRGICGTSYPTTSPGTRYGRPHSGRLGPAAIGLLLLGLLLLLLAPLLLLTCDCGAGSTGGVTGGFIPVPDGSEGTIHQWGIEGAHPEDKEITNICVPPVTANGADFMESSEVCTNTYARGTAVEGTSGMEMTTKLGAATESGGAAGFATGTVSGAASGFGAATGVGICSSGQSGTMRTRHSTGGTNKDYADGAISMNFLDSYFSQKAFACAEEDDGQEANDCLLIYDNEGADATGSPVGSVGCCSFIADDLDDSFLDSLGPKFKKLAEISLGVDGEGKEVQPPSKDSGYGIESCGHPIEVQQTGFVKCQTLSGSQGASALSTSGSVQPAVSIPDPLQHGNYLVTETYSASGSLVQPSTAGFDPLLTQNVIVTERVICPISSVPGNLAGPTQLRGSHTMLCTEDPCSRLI
# Test: inhibitors of anti-DSG3 scFv binding to DSG3, confirmation, biochemical, cherry pick 1, bead-based, flow cytometry (AID 588466);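 also: 100% = 2% DMSO vehicle and 0% = excess soluble DSG3 blocking control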
# Conditions: Protein G beads with DSG3, scFv-GFP binding, at 10 µM, hits give low values
row,SMILES,binding response (% of DMSO)
1,COc1ccc(Oc2nnc(-c3ccccc3)cc2C#N)cc1,94.9% (inactive)
2,S=C(NCCCN1CCOCC1)N1CCN(c2cccc(Cl)c2)CC1,100% (inactive)
3,CN(CCC1CCOCC1)C(=O)C1CCC(=O)N(CCc2ccccc2)C1 (configuration not stated),101% (inactive)
4,O=C(NCCCN1CCOCC1)c1cc(-c2cccc(Br)c2)nc2ccccc12,102% (inactive)
5,Cc1ccc(NC(=O)COc2ccc3c(c2)OCO3)c(Cl)c1,98.1% (inactive)
6,COc1ccc(CCn2nnnc2C(C(C)C)N2CCN(c3ncccn3)CC2)cc1OC (configuration not stated),96.4% (inactive)
7,CC(C)c1ccccc1NS(=O)(=O)N(C)C,99.3% (inactive)
8,CN(C)c1nc(N)ncc1-c1ccc(Oc2ccccc2)cc1,83.8% (inactive)
9,COc1ccc(S(=O)(=O)N2CCCCCC2)cc1N,100% (inactive)
10,CCOC(=O)c1cc(-c2ccc(/C=C3/C(=O)N(c4ccc(C(=O)O)cc4)N=C3C)o2)ccc1Cl,54.4% (active)
11,COC(=O)[C@]1(C)N[C@H](CN(C)C(=O)Nc2ccc(OC)cc2)[C@@H]2C(=O)N(C)C(=O)[C@@H]21,95.3% (inactive)
12,CC(=O)Nc1ccc(S(=O)(=O)NCc2ccc3c(c2)cc(C)n3C)cc1,99.3% (inactive)
13,COc1cccc(C(=O)NCCn2ccc3ccccc32)c1,112% (inactive)
14,CCOC(=O)c1nn(-c2ccccc2)c(=O)c2c(NC(C)=O)scc12,111% (inactive)
15,COc1ccc(NC(=O)CN(C)Cc2cccs2)cc1Cl,105% (inactive)
16,COc1ccc(NC(=O)NN2CCN(C)CC2)c(OC)c1,99.8% (inactive)
17,O=C(CCCCCCN1C(=O)c2ccccc2C1=O)NC1CCCCC1,105% (inactive)
18,CCOC(=O)CSc1nc2sc(C)c(C)c2c(=O)n1N,104% (inactive)
19,CCCCCC(=O)N1C[C@@H](O)[C@H](n2cc(-c3ccc(F)cc3)nn2)C[C@@H]1c1ccc(OC)cc1,99.7% (inactive)
20,COc1ccc(NC(=O)Cn2nnc(C(=O)NCc3ccccc3)c2N)cc1Cl,76.4% (inactive)
21,COc1ccc(-c2ccc(-c3nc4c(c(=O)[nH]c(=O)n4Cc4ccccc4)n3C)o2)c([N+](=O)[O-])c1,87.1% (inactive)
22,Fc1ccc2nc(C3CCCCN3Cc3nc(CC4CC4)no3)[nH]c2c1 (configuration not stated),102% (inactive)

row,SMILES,binding response (% of DMSO)
1,O=C(Nc1nc(-c2ccccc2)c(-c2ccccc2)s1)c1ccc(S(=O)(=O)N2CCCCC2)cc1,96.3% (inactive)
2,CC(=O)c1cccc(N(C(=O)CNC(=O)c2cccs2)C(C(=O)NCC2CCCO2)c2ccccc2)c1 (configuration not stated),102% (inactive)
3,COc1ccc(NC(=O)CCCC(=O)c2ccccc2)cc1,103% (inactive)
4,Cc1ccc(NS(=O)(=O)c2ccc3c(c2)oc(=O)n3C)cc1F,99.5% (inactive)
5,COc1ccc(-n2c(SCC(=O)O)nc3sc4c(c3c2=O)CCCC4)cc1,103% (inactive)
6,O=C(COc1ccccc1Cl)NCCNC(=O)c1ccccn1,101% (inactive)
7,CN1CCN(Cc2nc3ccccc3c(=O)n2Cc2nc(-c3ccc([N+](=O)[O-])cc3)cs2)CC1,103% (inactive)
8,Cc1ccc(NC(=O)CN2C(=O)NC(Cc3c[nH]c4ccccc34)C2=O)cc1S(=O)(=O)N1CCCCC1 (configuration not stated),102% (inactive)
9,Cc1ccc(NS(=O)(=O)c2ccc3c(c2)n(C)c(=O)n3C)cc1,100% (inactive)
10,COc1ccc2cc(C(=O)COC(=O)COc3ccc4c(C)cc(=O)oc4c3)ccc2c1,91.2% (inactive)
11,Cc1nc(N)sc1-c1csc(Nc2ncccn2)n1,95.9% (inactive)
12,Cc1cc2oc(=O)cc(-c3ccccc3)c2c(C)c1-c1ccc(F)c(Cl)c1,105% (inactive)
13,CCN(CC(=O)Nc1ccc(S(=O)(=O)N2CCCCC2)cc1)Cc1ccccc1,98% (inactive)
14,CCc1nnc(NC(=O)CCN(c2ccc(C)cc2)S(=O)(=O)c2ccccc2)s1,103% (inactive)
15,COc1ccc(OC)c(NC(=O)NCCc2cccc(Cl)c2)c1,100% (inactive)
16,COc1ccc(NC(=O)CSc2nnc(Cc3ccc(C)cc3)c(=O)n2N)cc1,92.4% (inactive)
17,Cc1cc2ccccc2n1CCNC(=O)c1ccc(S(=O)(=O)N2CCCCC2)cc1,94.7% (inactive)
18,Cc1ccc(NC(=O)Nc2ccc3c(c2)OCO3)nc1,101% (inactive)
19,Cc1ccc(C)c(N2CCN(C(=O)Cc3cn(C)c4ccccc34)CC2)c1,104% (inactive)
20,O=C(CNC(=O)c1ccc(Br)cc1)N=Nc1c(O)[nH]c2ccc([N+](=O)[O-])cc12,100% (inactive)
21,CC1C(=O)N2CCCc3cc(S(=O)(=O)N4CCC(C(N)=O)CC4)cc1c32 (configuration not stated),104% (inactive)
22,O=C(Nc1ccc(N2CCN(C(=O)c3ccccc3)CC2)cc1)c1cc2ccccc2o1,93.8% (inactive)

row,SMILES,binding response (% of DMSO)
1,Cc1ccc(N2CCN(S(=O)(=O)c3nnc(NC(=O)c4ccccc4)s3)CC2)cc1,98.7% (inactive)
2,CCN(CC)CC(=O)NN=C(c1ccccc1)c1ccccc1,100% (inactive)
3,Clc1ccc(-n2ncc3c(NCc4cccnc4)ncnc32)cc1Cl,91.8% (inactive)
4,Cc1ccc(NS(=O)(=O)c2c(C)[nH]c(C)c2C(=O)N2CCCCC2)c(Br)c1,101% (inactive)
5,CCCOC(=O)CSc1nc(N)c(C#N)c(CC)c1C#N,108% (inactive)
6,CCOc1ccc(-n2nc3ccc(NC(=O)c4ccc5c(c4)OCCO5)cc3n2)cc1,85.4% (inactive)
7,CC(C)Oc1ccc(C(=O)Nc2c3c(nn2-c2ccccc2)CS(=O)(=O)C3)cc1,96.5% (inactive)
8,C[C@H](CO)N1C[C@H](C)[C@@H](CN(C)Cc2ccc(-c3ccccc3)cc2)Oc2c(NS(=O)(=O)c3cn(C)cn3)cccc2C1=O,98.2% (inactive)
9,CCOC(=O)CSc1nnc(-c2ccccc2NC(=O)c2ccccc2)o1,95% (inactive)
10,CC(=O)c1ccc(NC(=O)Cn2cnc(S(=O)(=O)N3CCc4ccccc43)c2)cc1,94.8% (inactive)
11,COc1ccc(C(=O)COc2ccc3ccc(=O)oc3c2)c(OC)c1,104% (inactive)
12,COc1ccc(C2=Nn3c(nnc3-c3ccccc3Cl)SC2)cc1OC1CCOC1 (configuration not stated),91.3% (inactive)
13,NS(=O)(=O)c1ccc(NC(=O)c2ccc(F)cc2F)c(NC(=O)c2ccc(F)cc2F)c1,104% (inactive)
14,O=S(=O)(NCCOc1ccccc1F)c1ccc(Cl)cc1F,102% (inactive)
15,CN(c1ccccc1)S(=O)(=O)c1cccc(NC(=O)C2=NNC(=O)CC2)c1,98.4% (inactive)
16,COc1ccc(Br)c(C(=O)Nc2cccc(S(=O)(=O)N3CCOCC3)c2)c1,98.5% (inactive)
17,O=C(CN1CCN(S(=O)(=O)c2cc(Br)ccc2Br)CC1)NCc1ccccc1Cl,108% (inactive)
18,CCOc1ccc(C(=O)Nc2cccc3cccnc23)cc1,93% (inactive)
19,CSc1ccccc1OCc1cc(C(=O)N2CCN(Cc3nccn3C)CC2)no1,106% (inactive)
20,COc1ccccc1CN(C)C[C@@H]1OCc2cnnn2CCCC(=O)N([C@@H](C)CO)C[C@H]1C,96.2% (inactive)
21,Cc1ccc(Sc2ncccc2COC(=O)Nc2c(C)cccc2C)cc1,96.3% (inactive)
22,CCn1nc(C(=O)OCc2c(C)noc2C)c2ccccc2c1=O,104% (inactive)

row,SMILES,binding response (% of DMSO)
1,COc1ccc(CCN2CC(C(=O)OCC(=O)NC(Cc3ccccc3)C(C)=O)CC2=O)cc1OC (configuration not stated),102% (inactive)
2,CCN(CC)c1ccc(/C=N/N2C(=O)c3ccccc3C2=O)cc1,102% (inactive)
3,C=CCn1c(O)c(C2=c3ccccc3=NC2=O)s/c1=N/c1nccs1,71.7% (inactive)
4,O=C(CSc1n[nH]c(-c2ccco2)n1)Nc1ccccc1Cl,101% (inactive)
5,COc1ccc(-c2cc(NC(=O)c3cncn3-c3ccccc3)ccc2OC)cc1,107% (inactive)
6,COc1ccc(-c2nc(C#N)c(NCc3ccccc3Cl)o2)cc1,89.4% (inactive)
7,CCN1CCN(c2ccc(S(=O)(=O)N3CCOCC3)cc2NC(=O)CCSC)CC1,105% (inactive)
8,CC1CC(C)CN(c2ncc3c(n2)CC(c2ccccc2)CC3=O)C1 (configuration not stated),99% (inactive)
9,Cc1ccc(-n2nc3c(c2NC(=O)c2ccc(Br)o2)CSC3)c(C)c1,95.6% (inactive)
10,COc1ccc(CC(=O)Nc2cccc(C(=O)NN3C(=O)c4ccccc4C3=O)c2C)cc1,102% (inactive)
11,O=[N+]([O-])c1ccc(OCc2cnc(Cl)s2)c([N+](=O)[O-])c1,107% (inactive)
12,CCOc1cccc(C(=O)Nc2ccc(N3CCN(S(C)(=O)=O)CC3)cc2)c1,90.8% (inactive)
13,Cc1ccc(Cn2cnc3c(nnn3Cc3ccc(Cl)cc3)c2=O)cc1,90% (inactive) and 97.5% (inactive)
14,O=C1CSC(c2ccncc2)N1Cc1ccco1 (configuration not stated),106% (inactive)
15,Cc1ccc([C@H]2C[C@H](n3cc(C4CC4)nn3)[C@@H](O)CN2Cc2cccs2)cc1,119% (inactive)
16,COc1cccc(-c2nc(NCc3ccco3)c3ccccc3n2)c1O,89.5% (inactive)
17,O=C(NCCCN1CCOCC1)c1cc2nc(-c3ccco3)cc(C(F)(F)F)n2n1,101% (inactive)
18,CCOc1ccc(NC(=O)c2nc(SCC)ncc2Cl)cc1,101% (inactive)
19,COc1ccc(C(=O)NCc2ccc(C)cc2)cc1S(=O)(=O)N1CCCC1,105% (inactive)
20,CC(C)[C@H](NC(=O)N1c2ccccc2NC(=O)[C@@H]1C(C)C)C(=O)N[C@@H](Cc1c[nH]c2ccccc12)C(=O)O,105% (inactive)
21,COC(=O)c1ccc(N(C(=O)CNC(=O)c2ccco2)C(C(=O)NCC2CCCO2)c2ccc(OC)c(OC)c2)cc1 (configuration not stated),104% (inactive)
